Laboratory results as given in PubChem BioAssay AID686978 (National Center for Advancing Translational Sciences (NCATS), 2013).
Among all 420,000 compounds or so, about 64,000 (15%) were called active. Inconclusive results (about 27%) are left out. The call rests on the fitted dose curve; in most records, active means well fitted inhibition curve with a large enough effect; inconclusive means small, poorly fitted or top-dose-only effect; inactive means flat fitted curve, though single readings scatter. Not all results are given here.

Test: qHTS for Inhibitors of human tyrosyl-DNA phosphodiesterase 1 (TDP1): qHTS in cells in absence of CPT; further: nearly all actives have a fitted effect of over 55% in size
Details: DT40 Tdp1-/- hTDP1 cells, no CPT, ATP luminescence, 48 h; activity change, negative = growth inhibition: at 46.2 µM (top of the series)
Outline: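 Luminescent ATP content (CellTiter-Glo) served as the growth readout. Knockout chicken DT40 cells expressing human TDP1 were exposed to compounds without camptothecin for a minimum 48 hr at 37 °C.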
On the % scale 0 is the no-effect control and ±100 the full control effect; potency means the concentration at half of the fitted maximal effect.

SMILES	activity change, negative = growth inhibition	Potency
CCCCn1c(=S)[nH]c2ncccc2c1=O	-25.6% (inactive)	
CC(=O)c1cccc(-c2cnc3c(NC=O)cc(-c4ccc(N(C)C)cc4)cn23)c1		8.2 µM (active)
COc1cc(Cl)c(C)cc1NC(=O)CSc1nnc(-c2cccnc2)n1Cc1ccco1	-22.2% (inactive)	
Cc1cc(C)cc(NC(=O)Cc2csc(C)n2)c1	-0.897% (inactive)	
CCn1c(=S)sc2c(=O)n(CC(=O)Nc3ccc(OC)cc3)c(C)nc21	8.25% (inactive)	
COc1ccc(-c2cc(-c3ccccc3)nc3c2COc2ccc(Cl)cc2-3)cc1	-15.8% (inactive)	
CCc1ccc(-c2cc3c(=O)n(CC(=O)NCCCN4CCN(Cc5ccccc5)CC4)nc(C)n3n2)cc1		16.4 µM (active)
COc1ccc(C(=O)COC(=O)C(O)c2ccccc2)c(OC)c1 (configuration not stated)	-7.11% (inactive)	
CCOc1ccc(OCC)c(NC(=O)CN(c2ccc(C)cc2)S(=O)(=O)c2c(C)n[nH]c2C)c1		29.1 µM (active)
O=C(CCCOc1ccccc1)NCc1ccco1	3.07% (inactive)	
C=C(C)CNC(=S)/N=c1\scc(C)n1CC		20.6 µM (active)
CCCCC(=O)Nc1ccc2c(c1)C(=O)NC2=O	-19.1% (inactive)	
CCOC(=O)N1CCC(Nc2c(NCCCN3CCN(c4ccc(OC)cc4)CC3)c(=O)c2=O)CC1	6.14% (inactive)	
Cc1nc(SCC(=O)NC2CCCC2)[nH]c(=O)c1C	-0.993% (inactive)	
CC(=O)Oc1ccc2c(=O)oc(-c3ccc([N+](=O)[O-])cc3)nc2c1	-3.77% (inactive)	
N#CCC(=O)NC(=O)NCC1CC1	-5.15% (inactive)	
CN1C(=O)/C(=N/OC(=O)c2ccccc2Br)c2ccccc21	-28.5% (inactive)	
Cc1cc(C)cc(NC(=O)N2CCC(NC(=O)c3ccc(F)cc3)CC2)c1	-4.78% (inactive)	
Cc1cc(N2C(=O)c3ccc(C(=O)NCc4ccccc4)cc3C2=O)no1	0.0239% (inactive)	
CCn1c(CSc2ncccn2)nnc1SCC(=O)N1c2ccccc2CC1C (configuration not stated)	-7.77% (inactive)	
CCOC(=O)C1CCN(C(=O)C2(NC(=O)Nc3cccc(F)c3)CCCCC2)CC1	-24.2% (inactive)	
CCCCSCCCNC(=O)C1CCC(CNS(=O)(=O)c2ccc(NC(C)=O)cc2)CC1 (configuration not stated)	3.72% (inactive)	
CC1(C)C2CCC13CS(=O)(=O)NC3C2 (configuration not stated)	-2.28% (inactive)	

SMILES	activity change, negative = growth inhibition	Potency
Nc1ccc(Cl)c(S(=O)(=O)Nc2ccccc2Cl)c1	-16.2% (inactive)	
O=C1N=C(N2CCOCC2)S/C1=C\C=C/c1ccccc1	-25.6% (inactive)	
CC1CCN(CCC(=O)Nc2ccccc2)CC1	-1.21% (inactive)	
Cc1onc(C(=O)NN)c1-c1csc(COc2ccccc2)n1	-4.22% (inactive)	
CCCCN1C(=O)/C(=C(/C#N)C(N)=O)c2ccccc21	-2.74% (inactive)	
CCCCOc1ccc(CSC(=N)N)cc1[N+](=O)[O-]		11.6 µM (active)
COCCCN1C(=O)c2ccc(C(=O)Nc3ccc(OC)cc3OC)cc2C1=O	3.04% (inactive)	
N#Cc1c(N)nc2c3c(sc(=N)c2c1N)NC(=O)CC3c1ccccc1Cl (configuration not stated)		13 µM (active)
CCC(C(=O)NC1CCCC1)N(C(=O)Cn1nnc(-c2ccc(C)o2)n1)c1ccc(OC)c(OC)c1 (configuration not stated)	-8.18% (inactive)	
O=S(=O)(c1ccc(Br)cc1)c1nc(-c2ccccc2)oc1NCc1cccnc1	-18.3% (inactive)	
CCOc1ccc(Cn2c(SCCCCC#N)nc3c2c(=O)n(C)c(=O)n3C)cc1OCC	-13.1% (inactive)	
O=C(O)c1cc2c(cc1NC(=O)c1c(F)cccc1Cl)OCCCO2	-9.76% (inactive)	
CN(CCc1cn[nH]c1)C(=O)CC1C(=O)NCCN1Cc1cccc(Oc2ccccc2)c1 (configuration not stated)	-12.5% (inactive)	
O=C(O)c1ccc(NC(=O)C2CCCCC2)cc1	-7.37% (inactive)	
O=S(=O)(Cc1cc(Sc2ccccc2)nc(-c2ccccc2)n1)c1ccccc1		23.1 µM (active)
Cc1ccc(NC(=O)CCC(=O)c2ccc(Br)cc2)cc1	8.36% (inactive)	
COc1ccccc1OCCCC(=O)Nc1ccc2c(c1)OCCO2	-24.4% (inactive)	
Cc1ccccc1NC(=O)c1cc2c([nH]c1=O)CC(C)(C)CC2=O	1.54% (inactive)	
O=C(COC(=O)c1ccccc1F)Nc1cc(S(=O)(=O)N2CCOCC2)ccc1N1CCCC1	1.56% (inactive)	
COc1ccc2c(CC(=O)OCC(=O)Nc3ccccc3[N+](=O)[O-])coc2c1	-18% (inactive)	
O=C(O)c1ccc(NC(=O)c2cn(-c3ccccc3)nc2-c2ccc(Cl)cc2)cc1		16.4 µM (active)
O=C(CSc1nnc(-c2ccccc2O)o1)NC1CCCCC1	-1.77% (inactive)	
COc1cccc(NC(=O)C(C)Oc2ccccc2)c1 (configuration not stated)	-12.3% (inactive)	

SMILES	activity change, negative = growth inhibition	Potency
C=CCc1ccccc1OCC(O)CN1CCN(CCO)CC1 (configuration not stated)	20.7% (inactive)	
Cc1ccc(/C=C/C(=O)O)cc1S(=O)(=O)N1CCC(Cc2ccccc2)CC1	4.06% (inactive)	
CC1CCC2(CC1)NC(=O)N(CC(=O)c1ccc3c(c1)OCO3)C2=O (configuration not stated)	-1.18% (inactive)	
O=C(Nc1ccn(Cc2ccccc2)n1)c1cccc(F)c1	-29.1% (inactive)	
CC(=O)Nc1cccc(C(=O)OCN2C(=O)c3ccccc3C2=O)c1	9.39% (inactive)	
CCc1nnc(NC(=O)CSCc2cc(=O)n3cc(C)sc3n2)s1	11.4% (inactive)	
O=C1NC(c2ccncc2)Nc2sc3c(c21)CCCC3 (configuration not stated)	-11.1% (inactive)	
COc1cccc(-n2cc3c(c2-c2ccccc2)c(=O)n(C)c(=O)n3C)c1		11.6 µM (active)
NC(=O)c1ncn([C@@H]2O[C@H](CNCc3cnc(N4CCOCC4)s3)[C@@H](O)[C@H]2O)n1	-4.59% (inactive)	
O=c1[nH]c(SCc2ccccc2)nnc1-c1ccccc1	-13.7% (inactive)	
NNC(=O)C1CCCn2c1nc1sc3c(c1c2=O)CCCC3 (configuration not stated)	2.25% (inactive)	
O=C(Nc1cccc(S(=O)(=O)N2CCCCC2)c1)c1ccc2c(c1)OCO2		16.4 µM (active)
CC1CCN(C(=O)/C(=C\c2ccccc2)NC(=O)c2ccccc2)CC1	-22.2% (inactive)	
C[C@H]1CN([C@@H](C)CO)C(=O)CCCn2cc(nn2)CO[C@@H]1CN(C)S(=O)(=O)c1ccc(-n2cccn2)cc1	-29.1% (inactive)	
COCc1[nH]nc2c1C(C1C=CCCC1)C(C#N)=C(N)O2 (configuration not stated)		20.6 µM (active)
COc1cc(OC)cc(C(=O)Nc2cc3nn(-c4ccccc4)nc3cc2Cl)c1		16.4 µM (active)
Cc1nc2c(OCc3cccc(Cl)c3)cccn2c1N(C)CC1CC1		20.6 µM (active)
COc1ccc(N2CCC(N3CCN(C)C(CCO)C3)CC2)cc1 (configuration not stated)	25.1% (inactive)	
N#Cc1nc(/C=C/c2ccc(F)cc2)oc1NC1CCCCC1	-30% (inactive)	
CC(=O)Nc1cccc(-c2cc(NC=O)c3ncc(-c4ccc(F)c(Cl)c4)n3c2)c1		16.4 µM (active)
O=C(Nc1ccc([N+](=O)[O-])cc1)C1(c2ccccc2)CCOCC1	-23.3% (inactive)	
CCOC(=O)[C@H]1[C@H]2COc3cc(OC)ccc3[C@@H]2N2C(=O)N(c3ccc(Br)cc3)C(=O)[C@@]12C		18.4 µM (active)
COc1ccccc1N1CCN(C(=O)CSc2ncnc3c2cnn3-c2ccc(C)c(C)c2)CC1		23.1 µM (active)

SMILES	activity change, negative = growth inhibition	Potency
O=C(CCc1nnc2ccc(NCc3ccccc3Cl)nn12)NCC1CCN(C2CCCC2)C1 (configuration not stated)	-15.2% (inactive)	
CN(C)C(CNC(=O)c1ccc(OCc2cn3ccccc3n2)cc1)c1ccco1 (configuration not stated)	-1.5% (inactive)	
O=C(Nc1ccccc1C(=O)N1CCCCCC1)c1ccccc1Cl	-4.37% (inactive)	
COc1cc2[nH]c(=S)n(CCN3CCCCC3C)c(=O)c2cc1OC (configuration not stated)	-19.2% (inactive)	
O=C(CSc1ccc(-c2ccc(F)cc2)nn1)Nc1ccc2c(c1)OCCO2	-27.9% (inactive)	
CCOC(=O)C1CCCN(C(=O)CSc2nnc3nc(C)cc(C)n23)C1 (configuration not stated)		20.6 µM (active)
Fc1ccccc1OCCSc1nc2ccccc2o1	-13.3% (inactive)	
Cc1ccc(C(=O)OCC(=O)Nc2ccc(Cl)cn2)cc1S(=O)(=O)N1CCOCC1	-21.3% (inactive)	
CC(C)N(C(=O)Cn1cc(S(=O)(=O)CC(=O)N2CCOCC2)c2ccccc21)C(C)C	15.3% (inactive)	
Cc1cc(C)c(C#N)c(N2CCC(C(N)=O)CC2)n1	-0.105% (inactive)	
COc1ccc(OCCCn2c(C)nc3cc(C)c(C)cc32)cc1		10.3 µM (active)
O=C(NCCCN1CCCCCC1)c1ccc(N2CCCC2=O)cc1	-2.76% (inactive)	
Cc1ccc(S(=O)(=O)NC(=O)N2CCCN(Cc3ccc(F)cc3)CC2)cc1	-3.06% (inactive)	
COc1ccc(S(=O)(=O)N2CCOCC2)c(C)c1C	0.714% (inactive)	
CC1CN(c2cc(=O)n(Cc3ccc(F)cc3)c(=O)[nH]2)CC(C)O1 (configuration not stated)	-0.502% (inactive)	
O=C(Cc1ccccc1)N1CCN(S(=O)(=O)c2ccc([N+](=O)[O-])cc2)CC1	-11.9% (inactive)	
COc1ccc(-c2cn(-c3ccc(C)cc3)c(=O)n2CC(=O)Nc2ccc(OC)c(OC)c2)cc1	-11.3% (inactive)	
Cc1csc(-c2nc3ccccc3n2C)n1		18.8 µM (active)
CCOCCCN1C(=O)CN(C2CCCCC2)C(=O)C1c1ccc(OCC)c(OC)c1 (configuration not stated)	-15.8% (inactive)	
COc1ccc(-c2csc(NC(=O)c3ccc(N4C(=O)CCC4=O)cc3)n2)cc1OC	-23% (inactive)	
COc1ccc(C(=O)CCC(=O)Nc2ccc(Cl)cc2)cc1	20.7% (inactive)	
Cn1c(SCC(=O)c2cccs2)nnc1-c1ccco1	0.382% (inactive)	
COc1ccc(S(=O)(=O)N2CCC(C(=O)N3CCc4ccccc4C3)CC2)cc1OC		29.1 µM (active)

SMILES	activity change, negative = growth inhibition	Potency
COc1ccc(CCNC(=O)c2cc(-c3ccc4c(c3)OCO4)on2)cc1OC	11.6% (inactive)	
Cc1cccc(C)c1NC(=S)N1CCCCCC1	-7.49% (inactive)	
c1ccc(-n2nnnc2NC2CCCCCC2)cc1	-18.6% (inactive)	
CSc1nc2ccc(NC(=O)c3c(F)cccc3F)cc2s1	-1.17% (inactive)	
COC(=O)c1cc(C)sc1NC(=O)CC1Nc2ccccc2NC1=O (configuration not stated)	-15.1% (inactive)	
O/N=C(\C[n+]1ccccc1)c1ccc(Br)cc1	9.42% (inactive)	
COc1ccccc1OCC(=O)O/N=C(\N)c1ccccn1	-2.18% (inactive)	
CCOc1ccc(N(Cc2ccccc2)C(=O)c2nc(S(C)(=O)=O)ncc2Cl)cc1		0.58 µM (active)
C=CCOc1c(CNn2cn[nH]c2=S)cccc1OC	-26.1% (inactive)	
COc1ccc(-c2nc3cnc(N(C)C)nc3n(Cc3cccs3)c2=O)cc1	31.8% (inactive)	
FC(F)(F)c1ccc2nnc(-c3c(Cl)cccc3Cl)n2c1	-12.2% (inactive)	
O=C(c1cc(-c2ccccc2O)on1)N1CCCC1	-3.42% (inactive)	
O=C1CC(c2ccccc2)C(c2ccccc2)=NN1 (configuration not stated)	-23.2% (inactive)	
COc1ccc(C(=O)NN2C(=O)C3C(c4ccccc4)C=CC(c4ccccc4)C3C2=O)cc1 (configuration not stated)	-11.1% (inactive)	
COc1ccc(Cc2nnc(NC(=O)c3ccc(OC)cc3OC)s2)cc1	-7.52% (inactive)	
CC(C)NC(=O)CSc1nnc(COc2ccccc2Cl)o1	0.313% (inactive)	
NC(=O)c1sc(-c2ccsc2)cc1N	-17.9% (inactive)	
NC(=O)C1CCN(C2OC(=O)c3ccccc32)CC1 (configuration not stated)	-8.31% (inactive)	
O=C(/C(=N\O)n1cncn1)c1ccc(Br)cc1Br	4.39% (inactive)	
CCn1c(SCC(=O)Nc2cc(C)ccc2C)nnc1-c1cnccn1	-12% (inactive)	
